Compounds with a hit are over-represented: about 2.8% of the library has one in this group of screens.
Env fusion inh: HIV envelope-mediated fusion inhibition | 1.1% of 360,000 active | HeLa-JRFL Env/CEM21 cell fusion, luciferase | inhibition, % at 12.3 µM;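 active means mean replicate inhibition score of at least 50 and every replicate individually at or above 50; inconclusive means only one of the two criteria met; inactive means mean below 50 and not all replicates reaching 50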;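 further: 0% = plate neutral controls and 100% = maraviroc near 300 nM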
NSD2 HMT inh: NSD2 (human) methyltransferase inhibition; O96028; NSD2 peptide methylation, AlphaScreen, 120 min; inhibition, % at 12.5 µM; 0.54% of 310,000 active; in the data active means inhibition above about 50%
Target sequence (O96028 whole entry, looked up): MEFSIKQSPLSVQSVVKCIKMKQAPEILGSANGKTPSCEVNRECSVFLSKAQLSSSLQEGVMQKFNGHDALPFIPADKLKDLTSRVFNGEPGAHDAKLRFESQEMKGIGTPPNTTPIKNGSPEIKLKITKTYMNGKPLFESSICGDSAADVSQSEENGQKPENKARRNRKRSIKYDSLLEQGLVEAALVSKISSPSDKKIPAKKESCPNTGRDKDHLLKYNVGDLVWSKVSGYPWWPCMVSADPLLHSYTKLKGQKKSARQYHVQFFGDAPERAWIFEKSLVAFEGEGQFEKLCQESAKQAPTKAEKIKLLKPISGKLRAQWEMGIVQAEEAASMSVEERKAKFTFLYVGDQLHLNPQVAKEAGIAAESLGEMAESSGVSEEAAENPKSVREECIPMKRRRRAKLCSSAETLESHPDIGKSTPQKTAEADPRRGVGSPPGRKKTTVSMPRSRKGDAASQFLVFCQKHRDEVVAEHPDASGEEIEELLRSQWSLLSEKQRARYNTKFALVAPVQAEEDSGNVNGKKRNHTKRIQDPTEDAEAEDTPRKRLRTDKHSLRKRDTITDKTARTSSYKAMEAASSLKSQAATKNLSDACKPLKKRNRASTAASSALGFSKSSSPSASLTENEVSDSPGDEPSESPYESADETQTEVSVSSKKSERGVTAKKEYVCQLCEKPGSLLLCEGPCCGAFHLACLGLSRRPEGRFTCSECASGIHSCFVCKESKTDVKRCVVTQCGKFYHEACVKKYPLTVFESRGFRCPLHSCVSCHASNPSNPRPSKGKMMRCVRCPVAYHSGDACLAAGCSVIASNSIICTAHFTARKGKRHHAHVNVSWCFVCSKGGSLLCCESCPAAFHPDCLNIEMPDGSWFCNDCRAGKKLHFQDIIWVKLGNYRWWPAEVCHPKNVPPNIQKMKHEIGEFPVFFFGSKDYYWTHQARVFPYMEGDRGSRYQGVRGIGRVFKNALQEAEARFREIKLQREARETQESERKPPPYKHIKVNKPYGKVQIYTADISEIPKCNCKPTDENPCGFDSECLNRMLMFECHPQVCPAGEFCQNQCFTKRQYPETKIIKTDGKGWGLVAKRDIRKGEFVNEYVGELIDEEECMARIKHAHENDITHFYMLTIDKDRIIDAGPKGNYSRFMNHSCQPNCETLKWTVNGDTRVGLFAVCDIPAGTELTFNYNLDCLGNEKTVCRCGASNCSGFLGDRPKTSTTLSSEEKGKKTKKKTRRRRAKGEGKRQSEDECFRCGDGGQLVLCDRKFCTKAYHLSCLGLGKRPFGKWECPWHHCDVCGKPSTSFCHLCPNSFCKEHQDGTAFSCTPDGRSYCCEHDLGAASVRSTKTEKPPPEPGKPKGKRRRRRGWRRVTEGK
PAX8 inh HTS: inhibitors of PAX8 transcriptional activity in RMG-I cells. RMG-I TPO-luciferase reporter, SteadyGlo, 24 h. inhibition, % at 12.6 µM. 1.2% of 360,000 active;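 active means mean replicate inhibition at least 60% with every replicate also reaching 60%; inconclusive means only one of the two criteria is met; inactive means mean below 60% and not all replicates reaching 60%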;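 further: luciferase light reporting Pax8 driven TPO promoter activity; plate controls were median of neutral control wells for no effect and mitoxantrone controls for full effect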
Shn3 inh set2: inhibitors of Schnurri-3 3'UTR reporter in osteoblasts | Clone20 osteoblast Shn3 3'UTR firefly luciferase, 24 h | AID 588674 | inhibition, % at 12.5 µM | 0.52% of 360,000 active;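 active means mean inhibition of at least 75% with every replicate also reaching 75%; inconclusive means mean inhibition at least 75% but some replicate below; inactive means mean inhibition below 75%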;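 further: 0% = median of neutral control wells and 100% = pilot-screen positive control compound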
LMP1 NFkB inh: inhibitors of Epstein-Barr LMP1-induced NF-kappaB reporter; inhibition, % at 12.5 µM; 0.69% of 350,000 active; LMP1-induced NF-kappaB luciferase reporter cells, luminescence; in the data active means inhibition above about 41%; inconclusive means no clear call, values can overlap the other calls;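 further: 0% = neutral control wells and 100% = reference inhibitor control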
N-glyco inh: N-linked glycosylation inhibition | D54 ERlucT glycosylation luciferase reporter, 24 h; percent of 100 nM tunicamycin response | reporter increase, % at 12.5 µM | 0.23% of 360,000 active;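 active means mean luciferase reporter signal, scaled so untreated is 0 and the glycosylation-blocking control 100, at or above a set limit in every replicate; inconclusive means mean reaches the limit but not every replicate does; inactive means mean below the limit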;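 further: luciferase carries N-glycosylation sites so blocking glycosylation raises the light; 0% = median of neutral control wells and 100% = median of 100 nM tunicamycin wells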
* marks the source's active call; other numbers are inactive results; ? = inconclusive; nt = no result shown; [ ] = dose if it differs, or a comment.

SMILES	Env fusion inh	NSD2 HMT inh	PAX8 inh HTS	Shn3 inh set2	LMP1 NFkB inh	N-glyco inh
Cc1c(F)cccc1NC(=O)CCCCCC1NC(=O)NC1C (stereo not drawn)	1	nt	-18	-37	-4	3
CC1(C)C(=O)Nc2ccccc2N1C(=O)COC(=O)c1cccnc1	64*	1	4	2	-1	0
CCOC(=O)CN1CCCc2nc(-c3ccc(OC)cc3)ccc21	-46	nt	-76	nt	nt	nt
COCC(=O)N(C)C[C@@H]1Oc2cc(C#CC3CCCC3)ccc2S(=O)(=O)N([C@@H](C)CO)C[C@H]1C	7[16.7 µM]	nt	nt	nt	nt	nt
Cc1ccccc1N1CCN(c2ncnc3scc(-c4cccs4)c23)CC1	48	0	19	19	14	-5
CCCN(CC(=O)Nc1ccccc1OC)C(=O)c1cccc(S(=O)(=O)NCc2ccccc2)c1	90*	-2	1	20	3	2
CO[C@H]1CC[C@@H]2CCOc3ccc(C#N)cc3C(=O)N(C)C[C@@H](C)C(=O)N(C)C[C@H]1O2	-5[16.7 µM]	nt	7	nt	nt	nt
Cc1ccc(C)c(CS(=O)(=O)c2cn(CC(=O)N3CCC(C)CC3)c3ccccc23)c1	120*	0	-5	3	-3	-4
Cc1cccc(NCc2ccc(O)c3ncccc23)c1C	46	2	99*	82	-5	-5
CC1(C)CC2CC(C)(CN2S(=O)(=O)c2ccc(C(=O)Nc3ccc(S(=O)(=O)N4CCOCC4)cc3)cc2)C1 (stereo not drawn)	21	-1	83*	79	-5	-15
O=C(C#Cc1ccccc1)c1ccccc1	-41	-2	46	99*	-3	-13
Cc1ccc(S(=O)(=O)N(C)C[C@@H]2Oc3ccc(NS(C)(=O)=O)cc3C(=O)N([C@@H](C)CO)C[C@H]2C)cc1	7[16.7 µM]	nt	nt	nt	nt	nt
Cc1ccc(/C=N/NC(=O)c2n[nH]c3c2CCCC3)cc1	-257	-1	?	-54	nt	7
COc1ccc(NC(=O)N2CC(=O)N3[C@H](C2)[C@@H](c2ccc(/C=C/c4ccccc4)cc2)[C@@H]3CO)cc1	nt	nt	-23	nt	nt	nt
O=C(O)c1ccccc1NS(=O)(=O)c1ccc(N/N=C/c2ccc(O)c(O)c2)c([N+](=O)[O-])c1	2	116*	-7	-14	6	1
CC(C)NC(=O)N(C)C[C@H]1OCCCC[C@H](C)Oc2ccc(NS(=O)(=O)c3ccc(F)cc3)cc2C(=O)N([C@@H](C)CO)C[C@@H]1C	-94[16.7 µM]	nt	-28	nt	nt	nt
CO[C@@H]1CN(C)C(=O)c2cc(NC(=O)c3cc(C)on3)ccc2OC[C@@H](C)NC[C@@H]1C	7[16.7 µM]	nt	-1	nt	nt	nt
O=S(=O)(c1ccc(F)cc1)N1C[C@H]2[C@@H](c3ccccc31)[C@H](CO)N2Cc1ccccc1Cl	nt	nt	109*	nt	nt	nt
Cc1ccc(S(=O)(=O)Nc2ccc3c(c2)C(=O)N([C@H](C)CO)C[C@H](C)[C@@H](CN(C)Cc2ccc(C(=O)O)cc2)OCCCC[C@@H](C)O3)cc1	16[16.7 µM]	nt	-34	nt	nt	nt
O=C1C=CC2(C=C1)O[C@H](Cc1ccccc1)[C@@H](Cc1ccccc1)O2	13	nt	121*	97*	87*	-18
O=C(N/N=C/c1ccccn1)c1cc(-c2ccc(Cl)cc2)nc2ccccc12	23	-1	11	79	11	-17
COc1ccc(NC(=O)N2C[C@@H]3N[C@H](C2)[C@@H]3c2ccc(-c3ccc(OC)cc3)cc2)cc1	nt	nt	93*	nt	nt	nt
Cc1nc(S(=O)(=O)N[C@H]2CCN(Cc3ccc(OCCO)cc3)C2)cn1C	-18[16.7 µM]	nt	-30	nt	nt	nt
C=CCNC(=O)/C(C#N)=C/c1c(C)nn(-c2ccc(Cl)cc2)c1Cl	19	0	11	2	-7	26*
Cc1noc(C)c1S(=O)(=O)Nc1ccc2c(c1)C(=O)N([C@@H](C)CO)C[C@@H](C)[C@H](CN(C)CC1CCCCC1)O2	-12[16.7 µM]	nt	nt	nt	nt	nt
SMILES	Env fusion inh	NSD2 HMT inh	PAX8 inh HTS	Shn3 inh set2	LMP1 NFkB inh	N-glyco inh
COc1ccc(C2=NS(=O)(=O)N(C)C(C(=O)N3CCCCC3C)=C2)cc1 (stereo not drawn)	60*	nt	4	27	-8	0
CN=c1scc(-c2ccccc2F)n1/N=C/c1ccc(O)c(O)c1O	-253	11	83*	88*	39	-5
C[C@@H]1CN([C@@H](C)CO)C(=O)c2cc(NC(=O)Nc3ccc(C(F)(F)F)cc3)ccc2O[C@@H](C)CCCCO[C@H]1CN(C)Cc1ccc2c(c1)OCO2	10[16.7 µM]	nt	83*	nt	nt	nt
Cc1csc2ncnc(NNC(=O)c3ccc(Cl)cc3)c12	66*	-2	20	60	13	0
C[C@@H]1CCCCO[C@H](CN(C)C(=O)Nc2cccc3ccccc23)[C@@H](C)CN([C@@H](C)CO)C(=O)c2cc(NS(=O)(=O)c3cn(C)cn3)ccc2O1	0[16.7 µM]	nt	3	nt	nt	nt
O=C(C[C@H]1CC[C@@H](NC(=O)Nc2cccc(F)c2)[C@H](CO)O1)NCC1CCCCC1	-5[16.7 µM]	nt	13	nt	nt	nt
COc1ccccc1C#Cc1ccc([C@H]2[C@H](C#N)N(C(=O)C3CCCC3)[C@H]2CO)cc1	74*[16.7 µM]	nt	107*	nt	nt	nt
Cc1ccc(S(=O)(=O)N[C@@H]2C=C[C@@H](CC(=O)NCCc3ccncc3)O[C@H]2CO)cc1	17[16.7 µM]	nt	-11	nt	nt	nt
COc1ccc([N+](=O)[O-])cc1Nc1c2ccccc2nc2ccccc12	79*	-1	31	35	14	25
CC(C)C[C@H](NC(=O)c1nc[nH]c1C(=O)NCCCCCNC(=O)OC(C)(C)C)C(=O)OC(C)(C)C	17	nt	17	21	-5	-7
Cc1ccc(S(=O)(=O)N(C)C[C@@H]2Oc3ncc(-c4ccccc4)cc3C(=O)N([C@@H](C)CO)C[C@H]2C)cc1	10[16.7 µM]	nt	nt	nt	nt	nt

From PubChem
